Molecular target: 5-HT1A receptor (human, UniProt P08908)
Test: primary screen, binary call; higher = more effect of the substance
Design: hit call from the mean of at least two separate experiments
Details: 10 µM; call rule not given here
Method: GPCR radioligand binding assays were performed in HEK293 cells with stable expression of human 5-HT1A, 5-HT6, and 5-HT7b receptors (prepared with the use of Lipofectamine 2000). Non-specific binding was defined with 10 µM of 5-HT in 5-HT1AR and 5-HT7R binding experiments, whereas 10 µM of mianserin was used in 5-HT6R assays, respectively. Each compound was tested at 10 µM concentration. Results were expressed as means of at least two separate experiments.

Chain of 5-HT1A receptor (P08908 whole entry, looked up): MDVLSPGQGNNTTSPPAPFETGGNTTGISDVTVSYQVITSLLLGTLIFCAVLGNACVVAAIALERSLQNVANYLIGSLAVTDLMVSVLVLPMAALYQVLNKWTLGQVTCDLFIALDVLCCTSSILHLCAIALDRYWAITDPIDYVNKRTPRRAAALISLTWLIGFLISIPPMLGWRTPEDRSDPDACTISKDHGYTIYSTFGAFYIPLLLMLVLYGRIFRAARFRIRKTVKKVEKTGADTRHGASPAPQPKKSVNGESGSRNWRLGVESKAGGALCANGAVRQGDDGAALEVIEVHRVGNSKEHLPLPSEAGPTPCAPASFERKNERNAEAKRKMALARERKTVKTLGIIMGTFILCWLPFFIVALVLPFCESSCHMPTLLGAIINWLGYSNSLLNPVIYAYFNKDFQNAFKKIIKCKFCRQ

5-HT1, inactive:
COc1ccc(C2=CCNCC2)cc1 0, Nc1nnc(-c2cccs2)[nH]1 0, Cc1ccc(-c2ccc(O)cc2)cc1 0, Cc1ccc(CCNc2ccccc2)cn1 0, O=C(c1ccccc1F)N1CCNCC1 0, c1ccc(-c2ccncc2)cc1 0, Oc1nnc(-c2ccccc2)o1 0, O=C1CC(CSc2ccc(Cl)cc2)=NN1 0, N#CCCN1CCc2ccccc21 0, O=C1CNCCN1c1ccccc1 0, O=C(O)C1CCN(c2ncccn2)CC1 0, O=c1[nH]c2c(s1)CCC2 0, Brc1ccc(-c2ccon2)cc1 0, c1ccc(Nc2nncs2)cc1 0, Cc1ccc(C)n1Cc1ccccc1Cl 0, CCn1cnc2ccccc21 0, CC1CCc2sc(C(=O)O)cc2C1 (stereo not shown) 0, COc1ccc(CN2CCNCC2)cc1F 0, c1cnc2c(c1)NCCC2 0, Clc1ccc2nnnn2n1 0, O=C1CCC(=O)N(c2ccccc2)N1 0, Fc1ccc(CC2CCCNC2)cc1 (stereo not shown) 0, O=C(O)c1cccc(Nc2ncccn2)c1 0, CC1C(=O)NC(=O)N1c1ccc(Cl)cc1 (stereo not shown) 0, Cn1nc(C(F)(F)F)cc1O 0, CC(CN)N1CCc2sccc2C1 (stereo not shown) 0, O=C1CCN(c2ccccn2)CC1 0, Cc1cc(N)no1 0, CC1(C)OC(=O)c2cc(Br)c(O)cc2O1 0, Nc1ccc(-c2ccccc2)cc1C(=O)O 0, COC(=O)c1c(C)nc(C2CC2)[nH]c1=O 0, Oc1ccc(C2CCNCC2)cc1 0, O=C(c1ccccc1)N1CCC(CO)CC1 0, Cc1cnc(C(F)(F)F)cn1 0, O=C(c1ccncc1)N1CCNCC1 0, CC(=O)c1sc(-c2ccc(O)cc2)nc1C 0, CCCN1C(=O)CC(=O)NC1=S 0, O=C1CCN(c2ccncc2)CC1 0

5-HT1, active:
COc1ccccc1N1CCNCC1 1, COc1ccccc1CC1CCNCC1.Cl 1

— paper PMC8159961, “Exploring protein hotspots by optimized fragment pharmacophores” (Nature Communications, 2021)
